Sampled rows, rich in hits. Any-hit rate of the full collection: about 3.3%.
Sm TGR block: qHTS Assay for the Inhibitors of Schistosoma Mansoni Peroxiredoxins; Schistosoma mansoni thioredoxin glutathione reductase (TGR), Q962Y6; purified TGR, DTNB reduction, TNB absorbance 405 nm; Potency, µM (series often up to 114 µM), without a hit: at the highest dose activity change, negative = inhibition, hits mostly inhibitors; 360,000 tested, 3% active; AID 485364, 2010; also: nearly all actives have a fitted effect of over 60% in size
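First, TGR (20 nM dispensed) and NADPH were mixed with compound. Second, a 15 min room-temperature incubation followed. Third, further NADPH and then DTNB were added to start the reaction. Finally, TNB absorbance was monitored kinetically.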
AmpC no deterg: qHTS Inhibitors of AmpC Beta-Lactamase (assay without detergent); 330,000 tested, 0.52% active; AID 485341, 2010; AmpC nitrocefin hydrolysis, absorbance 480 nm, 0.0001% Triton; Potency, µM (doses to about 57.1 µM), for inactives: at the highest dose activity change, negative = inhibition, hits mostly inhibitors; P00811;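 also: plate controls were no compound for no effect and no enzyme for full effect; nearly all actives have a fitted effect of over 20% in size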
Target sequence (P00811 whole entry, looked up): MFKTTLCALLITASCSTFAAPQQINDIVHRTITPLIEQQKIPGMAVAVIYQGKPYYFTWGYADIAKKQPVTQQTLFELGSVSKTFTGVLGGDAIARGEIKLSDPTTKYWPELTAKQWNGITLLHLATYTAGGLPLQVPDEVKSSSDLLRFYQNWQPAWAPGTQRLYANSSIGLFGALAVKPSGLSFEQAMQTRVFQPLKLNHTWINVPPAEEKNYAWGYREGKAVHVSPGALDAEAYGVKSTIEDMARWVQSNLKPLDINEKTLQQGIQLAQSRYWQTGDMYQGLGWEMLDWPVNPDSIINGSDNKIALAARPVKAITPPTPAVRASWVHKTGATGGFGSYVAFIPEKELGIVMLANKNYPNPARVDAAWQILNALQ
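20 mM phosphate pH 7.0 + 0.01% (detergent screen) or 0.0001% Triton X-100; 5.3 nM AmpC reagent; cpd preinc 15 min RT; nitrocefin (800 uM stock) to start; A480 q20 s × 4 min; Activity was normalised to no-enzyme and no-compound control wells.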
AmpC detergent: qHTS Inhibitors of AmpC Beta-Lactamase (assay with detergent); AmpC hydrolysis of nitrocefin, absorbance 480 nm, 0.01% Triton; Potency, µM (top dose mostly 114 µM), for the others: at the highest dose activity change, negative = inhibition, usual class: inhibitors; 370,000 tested, 0.041% active; AID 485294, 2010;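 also: 0% = no-compound wells and -100% = no-enzyme wells; nearly all actives have a fitted effect of over 25% in size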
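AmpC (5.3 nM in the dispensed reagent) in 20 mM phosphate pH 7.0 with 0.01% (detergent screen) or 0.0001% Triton X-100 was preincubated with compounds for 15 min at room temperature. Nitrocefin was then added from an 800 uM solution, and hydrolysis was followed at 480 nm.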
The depositor's hits bear a star; ? = inconclusive; . = no result given; [ ] = dose if it differs, or a comment. Calls follow the shape of the dose curve; as a rule, active = well fitted curve in the direction sought with a large enough effect; inconclusive = small, poorly fitted or top-dose-only effect, or another doubt; inactive = no such curve, though single readings can be large; an effect the other way counts as inactive or inconclusive. Unless noted, % is scaled to controls: 0 for no effect and ±100 for the full control effect; potency is read from the fitted curve at half-maximal effect.

SMILES	Sm TGR block	AmpC no deterg	AmpC detergent
Cc1ccc(NC(=S)NC(C)(C)C)c([N+](=O)[O-])c1	-7%	-25%	11%
CCC(=O)N1c2ccccc2CC1C(=O)NCCN1CCN(c2cc(Cl)ccc2C)CC1 (stereo not drawn)	0%	.	-8%
Cc1cc2oc(=O)cc(CSc3nc(N)cc(N)n3)c2cc1C(C)C	1%	2.8µM*	-6%
CCOC(=O)c1ccc(NC(=O)Cn2c(=O)cc(C)c3c(C)nn(-c4ccc(CC)cc4)c32)cc1	-2%	.	-8%
COC(=O)c1ccc(C2Nc3ccc(/C(C)=N/NC(=O)C(OC)c4ccccc4)cc3C3C=CCC32)cc1 (stereo not drawn)	7.9µM*	5%	-6%
O=S(=O)(c1ccccc1)N1N=C(c2ccc(Br)cc2)CC1c1ccco1 (stereo not drawn)	56µM*	-41%	-1%
N#CC1=C(N)OC2=C(CN(Cc3ccccc3)C/C2=C\c2cccnc2)C1c1cccnc1 (stereo not drawn)	22µM*	-1%	-5%
C=C(C)Cn1c(=O)c2c(nc3n2CCN3c2cc(C)cc(C)c2)n(C)c1=O	3%	.	8%
CCCN(CCC)C(=O)c1nn(C)c2c1CSc1ccccc1-2	2%	.	26%
CCN(c1ccccc1)S(=O)(=O)c1ccc(OC)c(NC(=O)c2cc(Cl)ccn2)c1	45µM*	-15%	?
Cc1nn(-c2nnc(NC3CCCCC3)nn2)c(C)c1Br	1%	5%	100µM*
CCc1ccc(CCC(=O)Nc2ccc(C)c(C)c2)o1	?	-21%	?
COc1ccc(OC)c(N2C(=O)CC(=O)NC2=O)c1	1%	-20%	-9%
COc1ccc(CN(C)c2ccc(-c3nc(C)no3)cc2[N+](=O)[O-])cc1	3%	.	-7%
Cc1ccc(/C=C2\SC(=S)N(Cc3ccccc3)C2=O)o1	?	-13%	3%
COc1ccccc1NC(=O)CSc1nnc(-c2ccco2)o1	4%	-8%	-12%
COC(=O)c1c(-c2ccc(Cl)cc2)noc1N1CCN(c2cccc(OC)c2)CC1	-4%	.	-8%
O=C(NCc1ccc(F)cc1)c1ccc(CS(=O)(=O)Cc2ccc(F)cc2)o1	-18%	2%	0%
O=S(=O)(NCC(c1ccco1)S(=O)(=O)c1cccs1)c1ccc(F)c(C(F)(F)F)c1 (stereo not drawn)	0.1µM*	.	0%
Cc1cc(NS(=O)(=O)c2ccc(NC(=O)/C=C/c3ccco3)cc2)nc(C)n1	4µM*	-21%	0%
CCOc1ccc(NC(=O)C(c2ccccn2)N(C(=O)CCl)c2ccc(OCC)cc2)cc1 (stereo not drawn)	45µM*	24%	-2%
COc1cccc(C(=O)Nc2cccnc2)c1	-10%	4%	-5%
COc1ccc(C[C@H]2CN3C(=NC[C@@H]3C(C)C)N2C[C@H](C)NC(=O)c2ccc(C)c(Br)c2)cc1	15%	61%	2%
Cc1[nH]c2ccccc2c1C(c1ccncc1)N1CCCCC1 (stereo not drawn)	1.8µM*	-17%	-3%
CC1=C(C(=O)Nc2ccccc2)C(c2ccc(O)cc2)n2nc(-c3ccc(Cl)cc3)nc2N1 (stereo not drawn)	1%	.	0%
SMILES	Sm TGR block	AmpC no deterg	AmpC detergent
O=C(COC(=O)CCc1c[nH]c(=O)[nH]1)Nc1ccccc1	40µM*	-8%	-10%
C#CCn1c(S(=O)(=O)Cc2ccccc2Cl)nc(-c2ccccc2)c1-c1ccccc1	1%	4.5µM*	2%
Cc1cccc(C)c1NC(=O)C(=O)NCC(c1ccc2c(c1)OCO2)N1CCN(C)CC1 (stereo not drawn)	11%	.	6%
CCn1nc(NC(=O)c2ccco2)c2cc3ccccc3nc21	3%[11.4 µM]	-6%	-2%
O=C1c2oc3ccc(Cl)cc3c(=O)c2C(c2ccccn2)N1CCCN1CCOCC1 (stereo not drawn)	13µM*	50%	?
O=C(NCc1ccco1)c1nc2nc(-c3cccs3)cc(C(F)(F)F)n2n1	32µM*	-44%	-8%
Cc1ccc2occ(CC(=O)N(Cc3ccc(Cl)cc3)C3CCS(=O)(=O)C3)c2c1 (stereo not drawn)	4%	.	-1%
Cn1c(=O)c2c(nc(N3CCOCC3)n2Cc2ccc(Br)cc2)n(C)c1=O	0%	.	-4%
CC(=O)O[C@@H]1[C@H]2[C@@H](C[C@@H](C)[C@@H]3C=CC(=O)[C@@]13C)OC(=O)[C@@H]2C	0%	-22%	1%

High-throughput results from PubChem.
